For 33 molecules, binding signal results are on record in PMC9911399, “Two distinct binding modes provide the RNA-binding protein RbFox with extraordinary sequence specificity”.

Positions count from the first letter of the chain named. In all, about 16,000 sequences were measured (“ka relative to ugcaugu”: median about 0.096, highest 2% from about 0.35 on). For the sample, the highest values were picked, then their nearest neighbours and some sequences at random.

T1: RBFOX1 RRM RbFoxmut (Fox-RRM*) (Homo sapiens, UniProt Q9NWB1 109-208, R118D;E147R;N151S;E152T)
T1 sequence: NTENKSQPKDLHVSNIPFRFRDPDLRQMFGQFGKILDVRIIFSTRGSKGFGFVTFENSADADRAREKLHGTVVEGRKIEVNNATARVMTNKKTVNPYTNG

B1: AGAAGCG (DNA:RNA)
RNA: GGGAGACCGGAAUUCAGAUUGUCCAGAAGCGUUAAAUCCCGUCGUAGCCACCA
DNA 1: CAATCTGAATTCCGGTCTCCC
DNA 2: TGGTGGCTACGACGGGATT
B2: CUCCUCC (DNA:RNA)
RNA: B1 RNA with A25C, G26U, A27C, A28C, G29U, G31C
DNA 1: CAATCTGAATTCCGGTCTCCC
DNA 2: TGGTGGCTACGACGGGATT
B3: UGCAUCU (DNA:RNA)
RNA: B1 RNA with A25U, A27C, G29U, G31U
DNA 1: CAATCTGAATTCCGGTCTCCC
DNA 2: TGGTGGCTACGACGGGATT
B4: CCUGCAU (DNA:RNA)
RNA: GGGAGACCGGAAUUCAGAUUGUCCCCUGCAUUUAAAUCCCGUCGUAGCCACCA
DNA 1: CAATCTGAATTCCGGTCTCCC
DNA 2: TGGTGGCTACGACGGGATT
B5: CUGCAUC (DNA:RNA)
RNA: B4 RNA with C26U, U27G, G28C, C29A, A30U, U31C
DNA 1: CAATCTGAATTCCGGTCTCCC
DNA 2: TGGTGGCTACGACGGGATT
B6: CUGCAGA (DNA:RNA)
RNA: B4 RNA with C26U, U27G, G28C, C29A, A30G, U31A
DNA 1: CAATCTGAATTCCGGTCTCCC
DNA 2: TGGTGGCTACGACGGGATT
B7: UGCAAUC (DNA:RNA)
RNA: B1 RNA with A25U, A27C, G29A, C30U, G31C
DNA 1: CAATCTGAATTCCGGTCTCCC
DNA 2: TGGTGGCTACGACGGGATT
B8: UGAAUCU (DNA:RNA)
RNA: B1 RNA with A25U, G29U, G31U
DNA 1: CAATCTGAATTCCGGTCTCCC
DNA 2: TGGTGGCTACGACGGGATT
B9: AGCAGCA (DNA:RNA)
RNA: B1 RNA with A27C, G31A
DNA 1: CAATCTGAATTCCGGTCTCCC
DNA 2: TGGTGGCTACGACGGGATT
B10: ACAAAUC (DNA:RNA)
RNA: B1 RNA with G26C, G29A, C30U, G31C
DNA 1: CAATCTGAATTCCGGTCTCCC
DNA 2: TGGTGGCTACGACGGGATT
B11: UUGGAGA (DNA:RNA)
RNA: B4 RNA with C25U, C26U, U27G, C29A, A30G, U31A
DNA 1: CAATCTGAATTCCGGTCTCCC
DNA 2: TGGTGGCTACGACGGGATT
B12: UUGGAUG (DNA:RNA)
RNA: B1 RNA with A25U, G26U, A27G, A28G, G29A, C30U
DNA 1: CAATCTGAATTCCGGTCTCCC
DNA 2: TGGTGGCTACGACGGGATT
B13: GUGGAUG (DNA:RNA)
RNA: B1 RNA with A25G, G26U, A27G, A28G, G29A, C30U
DNA 1: CAATCTGAATTCCGGTCTCCC
DNA 2: TGGTGGCTACGACGGGATT
B14: GCGUGGA (DNA:RNA)
RNA: B1 RNA with A25G, G26C, A27G, A28U, C30G, G31A
DNA 1: CAATCTGAATTCCGGTCTCCC
DNA 2: TGGTGGCTACGACGGGATT
B15: UUGGAUC (DNA:RNA)
RNA: B4 RNA with C25U, C26U, U27G, C29A, A30U, U31C
DNA 1: CAATCTGAATTCCGGTCTCCC
DNA 2: TGGTGGCTACGACGGGATT
B16: UUGGAUU (DNA:RNA)
RNA: B4 RNA with C25U, C26U, U27G, C29A, A30U
DNA 1: CAATCTGAATTCCGGTCTCCC
DNA 2: TGGTGGCTACGACGGGATT
B17: GUGGAUC (DNA:RNA)
RNA: B4 RNA with C25G, C26U, U27G, C29A, A30U, U31C
DNA 1: CAATCTGAATTCCGGTCTCCC
DNA 2: TGGTGGCTACGACGGGATT
B18: GUGGAUU (DNA:RNA)
RNA: B4 RNA with C25G, C26U, U27G, C29A, A30U
DNA 1: CAATCTGAATTCCGGTCTCCC
DNA 2: TGGTGGCTACGACGGGATT
B19: GUGGAGA (DNA:RNA)
RNA: B4 RNA with C25G, C26U, U27G, C29A, A30G, U31A
DNA 1: CAATCTGAATTCCGGTCTCCC
DNA 2: TGGTGGCTACGACGGGATT
B20: GGCCUAA (DNA:RNA)
RNA: B1 RNA with A25G, A27C, A28C, G29U, C30A, G31A
DNA 1: CAATCTGAATTCCGGTCTCCC
DNA 2: TGGTGGCTACGACGGGATT
B21: GUUCGUA (DNA:RNA)
RNA: B1 RNA with A25G, G26U, A27U, A28C, C30U, G31A
DNA 1: CAATCTGAATTCCGGTCTCCC
DNA 2: TGGTGGCTACGACGGGATT
B22: UUCUUCA (DNA:RNA)
RNA: B1 RNA with A25U, G26U, A27C, A28U, G29U, G31A
DNA 1: CAATCTGAATTCCGGTCTCCC
DNA 2: TGGTGGCTACGACGGGATT
B23: UGCGUAU (DNA:RNA)
RNA: B4 RNA with C25U, C26G, U27C, C29U
DNA 1: CAATCTGAATTCCGGTCTCCC
DNA 2: TGGTGGCTACGACGGGATT
B24: AUAGGAG (DNA:RNA)
RNA: B1 RNA with G26U, A28G, C30A
DNA 1: CAATCTGAATTCCGGTCTCCC
DNA 2: TGGTGGCTACGACGGGATT
B25: CAGGGCG (DNA:RNA)
RNA: B1 RNA with A25C, G26A, A27G, A28G
DNA 1: CAATCTGAATTCCGGTCTCCC
DNA 2: TGGTGGCTACGACGGGATT
B26: GAUCCAA (DNA:RNA)
RNA: B4 RNA with C25G, C26A, G28C, U31A
DNA 1: CAATCTGAATTCCGGTCTCCC
DNA 2: TGGTGGCTACGACGGGATT
B27: AGCUUUC (DNA:RNA)
RNA: B1 RNA with A27C, A28U, G29U, C30U, G31C
DNA 1: CAATCTGAATTCCGGTCTCCC
DNA 2: TGGTGGCTACGACGGGATT
B28: CGAUGCC (DNA:RNA)
RNA: B1 RNA with A25C, A28U, G31C
DNA 1: CAATCTGAATTCCGGTCTCCC
DNA 2: TGGTGGCTACGACGGGATT
B29: GAAUCCC (DNA:RNA)
RNA: B1 RNA with A25G, G26A, A28U, G29C, G31C
DNA 1: CAATCTGAATTCCGGTCTCCC
DNA 2: TGGTGGCTACGACGGGATT
B30: GAAUGCC (DNA:RNA)
RNA: B1 RNA with A25G, G26A, A28U, G31C
DNA 1: CAATCTGAATTCCGGTCTCCC
DNA 2: TGGTGGCTACGACGGGATT
B31: GGAUGCC (DNA:RNA)
RNA: B1 RNA with A25G, A28U, G31C
DNA 1: CAATCTGAATTCCGGTCTCCC
DNA 2: TGGTGGCTACGACGGGATT
B32: CGAUGCG (DNA:RNA)
RNA: B1 RNA with A25C, A28U
DNA 1: CAATCTGAATTCCGGTCTCCC
DNA 2: TGGTGGCTACGACGGGATT
B33: GAAUGCG (DNA:RNA)
RNA: B1 RNA with A25G, G26A, A28U
DNA 1: CAATCTGAATTCCGGTCTCCC
DNA 2: TGGTGGCTACGACGGGATT

The assay concerns the target T1, RBFOX1 RRM RbFoxmut (Fox-RRM*). Briefly: EMSA; HiTS-Eq, 1 nM pool, 10 min; buffer printed only for the single-RNA assays: 10 mM Tris pH 7.5, 150 mM NaCl, 3.4 mM EDTA, 0.001% NP-40, 30 C. The conditions noted are these: tags: His6 N-terminal (pET28a); label: 5' 32P. A digest of the protocol:
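A pool of RNA with 7 randomized nucleotides, 5′-radiolabelled and with DNA-annealed flanks, was equilibrated at 1 nM for 10 min in 50 µL with purified RbFox RRM, wild type or mutant, across increasing protein concentrations. Free RNA was separated by 8% native PAGE, excised, reverse-transcribed, barcoded by PCR and sequenced. Relative association constants were obtained from read-count changes of each RNA species versus the control reaction and normalised to the cognate motif.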
For orientation: Mobility shift assays separate free from complexed probe on a gel.
For the molecule B1, the binding signal is 0.107 KA relative to UGCAUGU.

On to B2, for which the binding signal was 0.0813 KA relative to UGCAUGU.

With B3, the binding signal was 0.727 KA relative to UGCAUGU.

Turning to B4, the binding signal was 0.139 KA relative to UGCAUGU.

As to B5, the binding signal was 0.457 KA relative to UGCAUGU.

As for B6, the binding signal is 0.136 KA relative to UGCAUGU.

Regarding B7, the binding signal was 0.102 KA relative to UGCAUGU.

Take B8: the binding signal was 0.244 KA relative to UGCAUGU.

For the molecule B9, the binding signal was 0.14 KA relative to UGCAUGU.

As to B10, the binding signal was 0.0702 KA relative to UGCAUGU.

For B11, the binding signal is 0.0955 KA relative to UGCAUGU.

As for B12, the binding signal was 0.61 KA relative to UGCAUGU.

Turning to B13, the binding signal was 1.04 KA relative to UGCAUGU.

With B14, the binding signal is 0.092 KA relative to UGCAUGU.

As to B15, the binding signal is 0.321 KA relative to UGCAUGU.

As for B16, the binding signal was 0.106 KA relative to UGCAUGU.

For the molecule B17, the binding signal is 0.357 KA relative to UGCAUGU.

Turning to B18, the binding signal is 0.1 KA relative to UGCAUGU.

With B19, the binding signal was 0.118 KA relative to UGCAUGU.

Regarding B20, the binding signal is 0.0594 KA relative to UGCAUGU.

For B21, the binding signal is 0.155 KA relative to UGCAUGU.

Take B22: the binding signal is 0.111 KA relative to UGCAUGU.

On to B23, for which the binding signal was 0.143 KA relative to UGCAUGU.

For B24, the binding signal was 0.097 KA relative to UGCAUGU.

As to B25, the binding signal was 0.123 KA relative to UGCAUGU.

Turning to B26, the binding signal is 0.0776 KA relative to UGCAUGU.

B27: the binding signal was 0.0646 KA relative to UGCAUGU.

For B28, the binding signal is 0.206 KA relative to UGCAUGU.

For B29, the binding signal was 0.0694 KA relative to UGCAUGU.

Turning to B30, the binding signal was 0.356 KA relative to UGCAUGU.

Regarding B31, the binding signal is 0.168 KA relative to UGCAUGU.

Turning to B32, the binding signal was 0.113 KA relative to UGCAUGU.

In the case of B33, the binding signal was 0.763 KA relative to UGCAUGU.
